Test results as given in PubChem BioAssay AID2284379 (EPA ToxCast).
Inconclusive results are not listed. Active and inactive are the calls of the source. The calls were made as follows: active = hit-call score of the fitted dose curve at least 0.9, where 1 is the maximum; inconclusive = response in the unintended direction; inactive = score below 0.9.

Test: ATG_M_32_EcoTox2: Attagene TRANS-FACTORIAL EcoTox-2 HepG2 Assay for M32 Transcription Factor (Internal Marker)
Description: ATG_EcoTox2 is a cell-based, multiplexed assay created by modifying the existing Attagene TRANS-FACTORIAL system to include a panel of nuclear receptors from some or all the following species: human (Homo sapiens), african clawed frog (Xenopus laevis), rainbow trout (Oncorhynchus mykiss), japanese medaka (Oryzias latipes), and zebrafish (Danio rerio). The ECOTOX2-FACTORIAL format uses HepG2, a human liver cell line, with measurements taken at 24 hours after chemical dosing in a 24-well plate. ATG_M_32_EcoTox2 is one of 29 assay components calculated in the ATG_EcoTox2 assay. It is designed to make measurements of mRNA induction, a form of inducible reporter, as detected with fluorescence intensity signals by Reverse transcription polymerase chain reaction (RT-PCR) and Capillary electrophoresis technology.The assay endpoint ATG_M_32_EcoTox2 was analyzed in the positive analysis fitting direction relative to DMSO as the negative control and baseline of activity. Using a type of inducible reporter, measures of mRNA for gain-of-signal activity can be used to understand the background control at the transcription factor-level as they relate to the gene. Furthermore, this assay endpoint can be referred to as a secondary readout, because this assay has produced multiple assay endpoints where this one serves a background control function. To generalize the intended target to other relatable targets, this assay endpoint is annotated to the background measurement intended target family, where the subfamily is internal marker.
Human liver HepG2 cells are transiently transfected with multiple reporter transcription units (MRTUs) in 6-well plates using FuGene 6 reagent (Roche; 3 ml FuGene/1 mg DNA). The MRTU constructs are regulated by a cis-regulating element (promoter). Each RTU expresses a GAL4-UAS that regulates the transcription of a nearby target reporter gene sequence. A major difference between the CIS and TRANS system is that in CIS activities of endogenous TFs are measured, whereas the TRANS assay evaluates changes in activities of exogenous, chimeric NR-Gal4 proteins. […] At the end of 24 hour incubation, total RNA was isolated using TriZol reagent (Invitrogen). The isolated RNA is then reverse-transcribed using oligo(dT) primer and Mo-MLV reverse transcriptase (Invitrogen) with DNAse I (Ambion) treatment for 30 min. The one-tenth of the produced cDNA was amplified by PCR using Taq DNA polymerase (Invitrogen) and two reporter sequence-specific primers. The PCR products were fluorescently labeled by primer extension with 6-arboxyfluorescein (6-FAM) 5'-labeled reporter sequence-specific primer (2 min at 95 C, 20 s at 68 C and 10 min at 72 C) and these products were digested with 5U of HpaI (New England Biolabs) for 2h at 37 C. The fragments were purified using Qiaquick PCR columns (Qiagen), analyzed on an ABI 3130xL genetic analyzer (Applied Biosystems) with peak positions identified by using a set of X-rhodamine (ROX)-labeled MapMarker1000 molecular weight standards (BioVentures). The raw capillary electrophoresis data was processed using Attagraph software (Attagene).

Structure (SMILES) | outcome
[Cl][Sn]([c]1ccccc1)([c]1ccccc1)[c]1ccccc1 | inactive
O=S(=O)(O)C(F)(F)C(F)(F)C(F)(F)C(F)(F)C(F)(F)C(F)(F)F | inactive
CCCCOCN(C(=O)CCl)c1c(CC)cccc1CC | inactive
O=P(Oc1ccccc1)(Oc1ccccc1)Oc1ccccc1 | inactive
O=C(O)C(F)(F)C(F)(F)C(F)(F)C(F)(F)C(F)(F)C(F)(F)C(F)(F)F | inactive
